Compound activity: PubChem, several laboratories
A selection: hits, their analogues and other compounds. The true share with any hit is near 1.4%.
EBV gp42 inh: inhibitors of Epstein-Barr virus glycoprotein 42; inhibition, % (tested at 21.74 µM); AID 1085; actives 0.42% (n = 220,000); Q1HVG2; Fluorescence polarization binding assay, mP read-out; in the data active = inhibition above about 50%
Bcl-xL primary: inhibitors of human Bcl-xL | GST-Bcl-xL / FITC-Bim BH3 peptide fluorescence polarization | inhibition, % at 10.9 µM | actives 0.7% (n = 320,000) | AID 2129;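 active = inhibition above the mean of all tested compounds plus 3 SD, cutoff set per campaign, cut at about 30% in these data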;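 note: 0% = DMSO wells and 100% = unlabeled Bim-BH3 peptide competitor; inhibitors lower millipolarization by displacing the labeled peptide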
Target sequence (Q07817 whole entry, looked up): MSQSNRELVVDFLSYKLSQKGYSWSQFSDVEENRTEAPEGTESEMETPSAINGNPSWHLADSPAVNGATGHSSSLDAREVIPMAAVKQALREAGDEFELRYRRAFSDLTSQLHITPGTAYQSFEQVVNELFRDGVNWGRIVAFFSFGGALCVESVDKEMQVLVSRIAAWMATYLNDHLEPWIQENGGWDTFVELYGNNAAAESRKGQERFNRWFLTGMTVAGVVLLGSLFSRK
GLD-1 RNA inh: GLD-1-TGE RNA interaction inhibition (C. elegans) | purified GLD-1 + fluorescein TGE RNA, fluorescence polarization | inhibition, % at 5.96 µM | actives 0.44% (n = 320,000) | AID 2280;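 active = percent inhibition above a per-plate cutoff, the plate mean of test compounds plus 3 SD, cut at about 30% in these data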;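 note: 0% = DMSO wells with GLD-1 and probe and 100% = wells lacking GLD-1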
Target sequence (Q17339 whole entry, looked up): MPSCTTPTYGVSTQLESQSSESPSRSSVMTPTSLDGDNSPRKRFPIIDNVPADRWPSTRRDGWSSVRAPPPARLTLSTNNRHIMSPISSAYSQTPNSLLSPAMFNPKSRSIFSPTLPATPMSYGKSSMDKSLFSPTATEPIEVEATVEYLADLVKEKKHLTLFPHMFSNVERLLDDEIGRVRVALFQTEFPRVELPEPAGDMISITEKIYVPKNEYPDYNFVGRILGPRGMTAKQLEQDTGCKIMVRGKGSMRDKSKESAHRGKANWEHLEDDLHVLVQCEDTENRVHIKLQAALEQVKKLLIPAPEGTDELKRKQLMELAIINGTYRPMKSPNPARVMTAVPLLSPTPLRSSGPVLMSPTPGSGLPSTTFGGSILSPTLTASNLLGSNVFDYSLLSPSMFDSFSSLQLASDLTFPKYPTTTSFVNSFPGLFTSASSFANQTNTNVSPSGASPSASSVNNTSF
MCL1-BIM inh: MCL1-BIM-BH3 interaction inhibition (human) | GST-MCL1 / FITC-Bim-BH3 fluorescence polarization | inhibition, % at 10.9 µM | actives 0.68% (n = 320,000) | AID 2057;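 active = inhibition above the mean inhibition of all tested compounds plus 3 SD, set per campaign, cut at about 40% in these data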;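 note: 0% = DMSO wells and 100% = unlabeled Bim-BH3 peptide control; higher means more loss of mP so more displacement of Bim peptide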
MEX-5 binding: C. elegans MEX-5 TCR-2 RNA binding activity; MEX-5/FITC-TCR2 RNA binding, fluorescence polarization; active compounds read low; actives 0.38% (n = 300,000); activity score (negative = inhibition of binding), % at 10 µM; Q9XUB2;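 active = inhibition past about -25% in most replicates, and total fluorescence under double the plate's negative control median, limit read from the data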;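 note: 0% = DMSO and -100% = 5 µM competing unlabeled TCR2 RNA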
E coli Lon inh: E. coli protease La inhibition; P0A9M0; purified E. coli Lon protease, fluorescence polarization; inhibition, % at 7.94 µM; actives 0.42% (n = 360,000); in the data active = inhibition above about 13%, passing the limit was not always enough;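 note: 0% = enzyme with probe and DMSO and 100% = no enzyme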
An asterisk follows results filed as active; i = inactive; x = not tested or not shown.

SMILES | EBV gp42 inh | Bcl-xL primary | GLD-1 RNA inh | MCL1-BIM inh | MEX-5 binding | E coli Lon inh
N=c1oc2cc(O)ccc2cc1C(=O)Nc1ccccn1 | 77* | 9 | 7 | -7 | x | x
O=C(O)C1(c2ccccc2)CCN(S(=O)(=O)c2cccc(Cl)c2)CC1 | x | 4 | 1 | 3 | 1 | 9
NC(=O)C1CC(=O)N(CCc2ccc(F)cc2)C1 (stereo not given) | x | 9 | -1 | 14 | -1 | -5
COC(=O)[C@]1(C)N[C@H](CN(C)C(=O)NC(C)C)[C@@H]2C(=O)N(C)C(=O)[C@@H]21 | x | x | 7 | x | x | 4
COC(=O)CCCC(=O)N1CCCC(N(C)CCc2ccccc2)C1 (stereo not given) | x | 2 | 5 | 3 | -2 | -3
CCC(C)n1c(=N)c(C#N)cc2c(=O)n3cc(C)ccc3nc21 (stereo not given) | -10 | 10 | 9 | 5 | -34* | 1
Cc1cc(CNC(=O)COc2ccc(F)cc2Cl)cc(C)c1O | -6 | 5 | 0 | 3 | 1 | -2
Cc1nnc(NC(=O)COc2ccc3c(C)cc(=O)oc3c2)s1 | 51* | 5 | 0 | 23 | 1 | -1
Cc1cc([N+](=O)[O-])ccc1-c1ccc(/C=N/NC(=O)c2ccc(Br)o2)o1 | x | 15 | 1 | 16 | -58* | -25
CCOC(=O)C1CCCN(S(=O)(=O)c2ccc(Cl)nc2)C1 (stereo not given) | x | 4 | 0 | -10 | -1 | 5
ONc1cccnc1-n1nc(C(F)(F)F)cc1C(F)(F)F | 6 | 38* | 22 | 35 | -4 | x
O=C(/C=C/N1CCOCC1)c1ccc(-c2ccccc2)cc1 | -11 | -2 | 0 | -4 | -35* | -8
CCC1(c2ccc(OC)cc2)NC(=O)N(CC(=O)c2ccc3c(c2)OCCO3)C1=O (stereo not given) | x | -3 | -6 | -5 | x | -3
O=C1C=CC(=O)C(C2=C3C(=O)N(CCc4ccccc4)CC(=O)N3CCC2)=C1 | -17 | 20 | 6 | 20 | -47* | x
O=Cc1ccc2ccc3cccnc3c2n1 | x | 6 | 3 | 10 | -34* | 7
O=S(=O)(c1ccc(NC(=S)N/N=C/c2ccc(Oc3ccccc3)cc2)cc1)N1CCOCC1 | 5 | 0 | 1 | 5 | -2 | -8
CC(NC(=O)c1cc(F)c(F)cc1Cl)C1CC2CCC1C2 (stereo not given) | x | 41* | 0 | 39 | 1 | -2
CCOC(=O)c1ccc(N2C(=O)C3CC=CCC3C2=O)cc1 (stereo not given) | 1 | -3 | -6 | -5 | -3 | 6
Cn1c(CNC(=O)c2ccco2)nnc1SCC(=O)Nc1ccccc1Cl | x | 2 | 1 | 0 | 0 | 7
COc1ccc(N2C(=O)[C@@H]3[C@H](C2=O)[C@H](C(=O)c2ccc(OC(C)=O)cc2)N2N=CC=C[C@@H]32)cc1 | -13 | 7 | 2 | 2 | 4 | x
Cc1ccc(S(=O)(=O)N2CCN(C(=O)/C=C/c3ccccc3)CC2)cc1C | x | x | x | x | x | -6
O=C(O)c1cc(Cl)c2c(c1)[C@@H]1C=CC[C@@H]1[C@H](c1ccc(S(=O)(=O)N3CCOCC3)cc1)N2 | -11 | 40* | 15 | 48* | -26* | 9
CS(=O)(=O)c1ccc(Cl)c(NC(=O)CSc2n[nH]c(N)n2)c1 | x | 4 | 6 | 0 | 2 | -11
COc1cccc(-c2ccc(C3=CC(=O)CC(C)(C)C3=O)cc2)c1OC | x | x | x | x | x | -4
Cc1ccc2ccc(C3C(=O)c4ccccc4C3=O)nc2c1 | x | 4 | 5 | 2 | -41* | -14
SMILES | EBV gp42 inh | Bcl-xL primary | GLD-1 RNA inh | MCL1-BIM inh | MEX-5 binding | E coli Lon inh
Cc1cc([N+](=O)[O-])ccc1-c1ccc(/C=N/NC(=O)Cc2ccccc2)o1 | 89* | -2 | -5 | 0 | -15 | -2
O=C(NCc1cccc(F)c1)c1cccc2c1C(=O)c1ccc(N3CCCC3)cc1S2(=O)=O | x | x | 55* | x | x | -111
CC(Cc1ccc(O)c(O)c1)C(C)Cc1ccc(O)c(O)c1 (stereo not given) | x | 31* | 15 | 38 | -36* | x
O=C(NCCCO)c1ccc2[nH]c3ccccc3c2c1 | -19 | 7 | 1 | 5 | -1 | -16
CN(CC(=O)N1CCN(c2ccccc2)CC1)C1CCCc2ccccc21 (stereo not given) | x | 7 | -6 | 2 | -1 | -3
Cc1cccn2c(=O)c3cc(C(=O)NCc4ccco4)c(=N)n(C4CCCCC4)c3nc12 | x | 20 | 11 | 16 | -1 | -3
CCOC(=O)C1=C(N)n2c(s/c(=C/c3ccco3)c2=O)=C(C(=O)OC)C1c1ccco1 (stereo not given) | -16 | 7 | 4 | 2 | -2 | -8
Nc1nccnc1C(=O)OCC(=O)NCCc1ccc(S(N)(=O)=O)cc1 | x | 35* | 27 | 37 | 0 | 10
COC(=O)[C@@]1(Cc2ccccc2)[C@H]2C(=O)N(C)C(=O)[C@H]2[C@H]2CN=C(SC)N21 | x | x | x | x | x | -8
COc1cc(CNc2nccn3ccnc23)cc(OC)c1 | x | x | x | x | x | -1
O=C(CN1C(=O)C2CC=CCC2C1=O)Nc1ccc(OC(F)(F)F)cc1 (stereo not given) | x | 0 | 1 | 6 | x | 4
O=[N+]([O-])c1cccc(C2CC(c3ccccc3)=NN2c2ccccc2)c1 (stereo not given) | x | 4 | 2 | -2 | 1 | -4
CCN(CC)c1ccc(/C=C(\C#N)C(=O)NCc2ccccc2)cc1 | -8 | -3 | -42 | -11 | -3 | -178
COc1cc(C(=O)NC2CCN(CC(=O)Nc3cccc(C)c3C)CC2)cc(OC)c1OC | x | 4 | -11 | -3 | -1 | -10
CCCCCOc1ccc(/C=c2\sc3nc(=O)c(-c4ccccc4)nn3c2=O)cc1OC | -5 | -4 | 1 | -14 | -31* | -19
Cc1ccc(/C=C2/Sc3ccc(C(=O)N4CCN(C)CC4)cc3NC2=O)cc1 | x | 37* | 17 | 34 | -12 | 10
Cc1ccc(C)c(N2CCN(C(=O)c3ccc(N4CCCC4=O)cc3)CC2)c1 | x | 130* | 12 | 9 | -2 | -8
Cc1ccnc(NC(=O)c2ccc(OCC3CCCO3)cc2)c1 (stereo not given) | x | -1 | -6 | -11 | -4 | -4
Cc1ccc(C(=O)N/C(=C\c2cn(C)c3ccccc23)C(=O)NCCCN2CCOCC2)cc1 | x | 5 | -4 | 3 | 1 | -1
CCCN1C(=O)/C(=C/C=C2\N(CC)c3ccccc3C2(C)C)SC1=S | 127* | -49 | 25 | -71 | 3 | -158
CC(C)Oc1ccc(NC(=O)CCC(=O)O)cc1 | 78* | 3 | 2 | 4 | 1 | -14
Cc1ccc(C(=O)Nc2cccc3ccccc23)cc1 | x | -2 | 6 | -5 | -2 | -8
COc1cc(C(CCN2CCOCC2)c2c(OC)cc(OC)c3c(-c4ccccc4)cc(=O)oc23)cc(OC)c1OC (stereo not given) | x | x | x | x | x | 7
